# Experimental data published in PubChem BioAssay AID686971 (National Center for Advancing Translational Sciences (NCATS), 2013).
# The campaign covered roughly 360,000 compounds. About 7,500 (2.1%) were called active. About 8% were inconclusive and are not listed. The list comes from a sample in which actives are over-represented; it also holds similar structures and randomly drawn compounds. Values without a mark were called inactive. The call rests on the fitted dose curve; in most records, active means well fitted cell-killing curve with a large enough effect; inconclusive means small, poorly fitted or top-dose-only effect, or effect the other way, or another doubt; inactive means no such curve, though single readings can be large or run the other way.
# Assay: qHTS for induction of synthetic lethality in tumor cells producing 2HG: qHTS for the HT-1080-IDH1KD cell line;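 on activity, negative = toxicity: 0% = DMSO wells and -100% = cell-free medium wells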
# Settings: HT-1080 IDH1 knockdown viability, ATP luminescence, 48 h; series mostly up to 46.1 µM; activity, negative = toxicity: at the top concentration
# How it was run: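 Luminescent ATP read-out (CellTiter-Glo, 10 min at room temperature) after 48 h compound exposure at 37 °C gave viability of IDH1-knockdown HT-1080 cells. Activity was normalised to DMSO and cell-free wells, then fitted as concentration-response curves.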
# Potency means the concentration at half of the fitted maximal effect.
Structure (SMILES),"activity, negative = toxicity [%]",Potency
O=C(NCc1ccc(F)cc1)c1cc(C2CCCCN2C(=O)c2ccccn2)on1 (configuration not stated),23.9,–
CCNC(=O)C1(C)CCCN(C(=O)c2ccc3ccccc3n2)C1 (configuration not stated),15.4,–
COC(=O)[C@H](CCSC)NC(=O)Nc1ccc(OC)cc1,15,–
CN(C)CCOCCOc1ccc(Cl)c2ccccc12,–,20.6 µM (active)
COc1cccc(C(=O)Nc2ccc(N3CCN(C(=O)c4ccco4)CC3)cc2)c1,–,11.6 µM (active)
COc1cc(Br)cc(/C=N/c2ncn[nH]2)c1O,–,15.8 µM (active)
COc1cccc(NC(=O)CN(C)C(=O)c2cc(Cl)nc3ccccc23)c1,-3.44,–
Cc1ccc(F)c(S(=O)(=O)NC(=O)C2(C)CCN2C(=O)c2ccco2)c1 (configuration not stated),8.94,–
Cc1cccc(C(=O)Nc2ccc(C(=O)N/N=C/c3cccc(C)n3)cc2)c1,-19.7,–
O=C(NCC(O)c1nc2ccccc2[nH]1)c1ccc(Br)cc1 (configuration not stated),-0.05,–
Cn1c(CNC(=O)c2ccco2)nnc1SCC(=O)N1CCN(c2ccccc2)CC1,3.17,–
Cc1ccc(-c2ccc(CN3C(C)C(=O)N(Cc4cn(CCC5OCCCO5)nn4)CCS3(=O)=O)cc2)cc1 (configuration not stated),-11.1,–
C=C1C(=O)OC2C1CCC(C)=CCCC1(C)OC21 (configuration not stated),–,11.6 µM (active)
COc1ccc(CC(N)c2csc(NC(=O)Nc3ccc(C(C)C)cc3)n2)cc1 (configuration not stated),–,14.6 µM (active)
O=S(=O)(Nc1ccc(O)c2ccccc12)c1ccc(OC(F)(F)F)cc1,–,20.6 µM (active)
COc1cc(/C=C/C(=O)Nc2ccc(OC)c(S(=O)(=O)N3CCOCC3)c2)ccc1OCC#N,-27.5,–
COCOc1cccc(CN2CCC(C)(Oc3ccc(SC)cc3)C2)c1 (configuration not stated),-8.36,–
CCCCc1ccc(S(=O)(=O)NC(=O)C2(C)CCN2C(=O)c2c(C)noc2C)cc1 (configuration not stated),15.3,–
CCOC(=O)C(C(=O)OCC)C(C#N)c1ccccc1 (configuration not stated),1.46,–
Cc1[nH]n(C)c(=O)c1C(=O)c1c(-c2c(Cl)cccc2Cl)noc1C,–,16.4 µM (active)
O=C(O)C(c1ccccc1)N1C(=O)/C(=C\c2ccc(-c3cccc(Cl)c3)o2)SC1=S (configuration not stated),5.09,–
CCN1CCN(C(=O)CSc2ccc(C)cc2)CC1,3.16,–
NC(=O)CSc1nnc(-c2cccc(S(=O)(=O)N3CCOCC3)c2)o1,-2.93,–

Structure (SMILES),"activity, negative = toxicity [%]",Potency
CCc1nc2c(OCCOc3ccccc3)cccn2c1N(C=O)Cc1ccc(OC)cc1,-76.1,–
COC(=O)c1ccc(CN2C(=O)C(Cc3ccccc3)ON=C2c2ncccc2C)o1 (configuration not stated),17.4,–
COc1cccc(/C=N/Nc2ccc(S(=O)(=O)Nc3ccccc3C(=O)O)cc2[N+](=O)[O-])c1O,9.03,–
O=S(=O)(NCc1cccnc1)c1ccc(Br)s1,1.62,–
COc1ccc(C(=O)Nc2ccc(C3(C#N)CCCC3)cc2)cc1OC,-14.8,–
Cc1sc2ncnc(SCC(=O)NC3CCS(=O)(=O)C3)c2c1C (configuration not stated),-2.68,–
CCc1nc2c(OCCOc3ccccc3)cccn2c1N(C)C(=O)c1ccccc1F,5.45,–
COc1cccc(/C=N/NC(=O)CNC(=O)c2ccc(S(=O)(=O)N3CCOCC3)cc2)c1OC,-7.17,–
CCNC(=O)c1cc2c(c(-c3cccc(-c4cncnc4)c3)n1)[C@H](CCO)N(C(C)=O)C2,12.5,–
CCOC(=O)[C@]12CCCC=C1N(CCC1=CCCCC1)C(=O)[C@H](CC(=O)NCCCOC)C2,-13.6,–
C#Cc1cc(N2CCN(C(=O)c3ccoc3)CC2)n2nc(-c3cccc(Cl)c3)cc2n1,–,9.2 µM (active)
CCOC(=O)C1CCCN(C(=O)c2cccc3ccccc23)CC1 (configuration not stated),4.57,–
COc1ccc(CCNCc2c(-c3ccccc3)n(C)c3ccccc23)cc1,–,14.6 µM (active)
COc1ccc(-n2c(-c3ccc(Cl)cc3)n[nH]c2=S)c(OC)c1,4.73,–
COc1ccc(S(=O)(=O)N2CCC(C(=O)NCc3ccco3)CC2)cc1C,5.29,–
COC(=O)c1ccc2nc(-c3ccc(C)cc3)c(Cc3ccc(OC)cc3C)n2c1,-0.222,–
COc1ccc([C@H]2C[C@@H](n3cc(COC(=O)c4ccccc4)nn3)[C@H](O)CN2C(=O)c2cccs2)cc1,-6.72,–
Cc1ccc(Cn2c(C)c(C(=O)NCc3ccccc3C(F)(F)F)sc2=O)cc1,5.39,–
Cc1ccc(NC(=S)N(CCN2CCCCC2)Cc2ccco2)cc1C,-5.58,–
Cc1c(CCO)c(=O)[nH]n1C(=O)c1c(F)cccc1F,–,6.31 µM (active)
Cc1c(C(=O)NCC(c2ccco2)N2CCCC2)oc2ccc(Cl)cc12 (configuration not stated),–,23.1 µM (active)
COc1ccccc1-n1c(SCC(=O)Nc2ccc(Cl)cc2)nc(O)c(Cc2ccccc2)c1=O,-24.8,–
O=C(Nc1nnc(-c2ccco2)o1)c1ccc(S(=O)(=O)N2CCOCC2)cc1,-19,–

Structure (SMILES),"activity, negative = toxicity [%]",Potency
CCCCN1C(=O)C(CC(=O)NCc2cccs2)CC(C(=O)N2CCOCC2)=C1C (configuration not stated),-0.279,–
CCOC(=O)C1=C(C)Nc2nc3ccccc3n2C1c1cccs1 (configuration not stated),-13,–
COC(=O)COc1cccc2c(=O)n(CC(=O)NCCc3ccc(OC)c(OC)c3)ccc12,8.42,–
NC(=O)c1ccccc1N(Cc1ccccc1)S(=O)(=O)c1ccccc1,-3.44,–
COC(=O)[C@@]1(Cc2ccc(F)cc2)[C@H]2c3cc(C(=O)N4CCCC4)n(Cc4ccc(OC(F)(F)F)cc4)c3C[C@H]2CN1C(=O)c1ccccc1,–,23.1 µM (active)
CN(/N=C/c1ccccc1)C(=S)c1ccccc1,-5.97,–
Cc1cccnc1NC(=O)c1cccc(S(=O)(=O)N2CCN(c3ccc(F)cc3)CC2)c1,–,29.1 µM (active)
COCC(C)NC(=O)COc1nncc2ccccc12 (configuration not stated),15.1,–
COC(=O)[C@]12CCCCC=C1N(Cc1ccc(Cl)cc1Cl)C(=O)[C@H](CC(=O)NCc1cccc3ccccc13)C2,-28.4,–
Cc1ccc(C(=O)N2CCCc3ccccc32)c(Cl)c1,0.883,–
COc1cccc(C(=O)Nc2ccc(N3CCCC3)cc2)c1,–,18.4 µM (active)
COc1ccc(NC(=O)C(=O)NCC(=O)Nc2cccc(C(F)(F)F)c2)cc1,3.95,–
CN1CCN(C(=O)c2ccc(-c3cc4nc(NCc5cccnc5)n(C)c(=O)c4s3)cc2)CC1,-0.409,–
CC(=O)NCC(=O)NC1CCCc2c1cnn2-c1ccccc1F (configuration not stated),4.51,–
C[C@@H]1CN([C@H](C)CO)C(=O)c2cc(-c3ccc(F)cc3)cnc2O[C@H]1CN(C)C(=O)c1ccc(F)cc1,-3.85,–
O=C(c1cc(C2CCCCN2S(=O)(=O)c2ccccc2)on1)N1CCOCC1 (configuration not stated),19.8,–
COc1cc(NC(=O)c2cc(-c3ccc(F)cc3OC(C)C)n[nH]2)cc(OC)c1OC,-47.9,–
CC1(C(=O)NS(=O)(=O)c2cccc(F)c2)CCN1C(=O)c1cccc2ccccc12 (configuration not stated),1.27,–
Cn1c(=O)n(Cc2ccco2)c(=N)c2c3c(sc21)CCCC3,-10,–
COc1ccc(NC(=O)NCc2ccc3c(c2)OCO3)c(OC)c1,12.4,–
CCN(CC)C(=O)C1=C(C)N(Cc2ccc(F)cc2)C(=O)C(CC(=O)NCc2cccc3ccccc23)C1 (configuration not stated),-2.6,–
